# FXIa mix inh = FXIa protease inhibitors in compound pools, primary screen, biochemical, 10-compound mixtures | purified FXIa, fluorogenic substrate, pooled mixtures | inhibition, % at 5 µM | 0.19% of 62,000 active;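 note: each value is inhibition by a whole ten-compound pool holding the compound; 0% = enzyme with no mixture and 100% = wells lacking enzyme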
# D1 mod = D1 CRE-luciferase signal change, two-sided – cell-based, HEK293 D1, dopamine EC30, D1 allosteric modulator project, primary screen; 5.9% of 58,000 active; D(1A) dopamine receptor (Homo sapiens), P21728; dopamine EC30 potentiation; actives deviate in either direction; AID 641, 2007; B-score at 10 µM;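 active = luminescence count or its row- and column-corrected plate score outside the 99.7% band of the plate's sample wells, on either side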
# Target sequence (P21728 whole entry, looked up): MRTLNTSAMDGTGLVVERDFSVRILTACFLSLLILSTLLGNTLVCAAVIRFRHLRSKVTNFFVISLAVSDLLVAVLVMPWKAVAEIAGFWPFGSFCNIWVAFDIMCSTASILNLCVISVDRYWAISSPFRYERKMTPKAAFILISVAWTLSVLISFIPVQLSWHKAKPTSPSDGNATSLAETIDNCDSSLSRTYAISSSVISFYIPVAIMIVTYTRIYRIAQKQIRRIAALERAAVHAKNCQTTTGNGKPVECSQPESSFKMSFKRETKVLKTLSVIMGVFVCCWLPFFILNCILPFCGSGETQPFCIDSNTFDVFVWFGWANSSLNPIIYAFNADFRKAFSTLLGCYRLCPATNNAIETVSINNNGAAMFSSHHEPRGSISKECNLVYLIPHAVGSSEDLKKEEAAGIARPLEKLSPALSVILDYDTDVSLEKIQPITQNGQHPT
# M1 antag = antagonists of rat M1 muscarinic receptor. Muscarinic acetylcholine receptor M1 (Rattus norvegicus), P08482. CHO-M1 cells, Fluo-4 calcium, ACh EC80 antagonist mode; stronger effect = lower value. B-score at 10 µM. 3.4% of 64,000 active;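 active = calcium fluorescence response, raw or row-and-column corrected B-score, differing from the plate sample mean either way at a set confidence level, mostly lower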
# FXIIa inh mix = human factor XIIa inhibitors, primary screen, biochemical, pooled compound mixtures, fluorogenic substrate; purified FXIIa; 0.2% of 62,000 active; AID 684, 2007; inhibition, % at 5 µM; Coagulation factor XII (Homo sapiens), P00748;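 note: 0% = enzyme without compound and 100% = no enzyme blank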
# hDAT+cocaine = changed hDAT dopamine uptake under cocaine IC80, either direction, primary screen, cocaine antagonist project, cell-based, LLC-PK1 hDAT, [14C]-dopamine uptake, MLSMR; Sodium-dependent dopamine transporter (Homo sapiens), Q01959; B-score at 10 µM; 1.3% of 110,000 active; LLC-PK1 hDAT cells, [14C]-dopamine uptake with cocaine IC80; actives deviate in either direction;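 active = Z score or B-score, a plate-position-corrected score, falls beyond the plate's 99.7% confidence bounds, in either direction; inactive = both scores lie inside the 99.7% bounds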;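 note: scored against the spread of the other compound wells on the same plate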
# M1 ag = M1 muscarinic receptor agonists, primary screen, CHO-M1 cells, Fluo-4 calcium, agonist mode; Muscarinic acetylcholine receptor M1; Fluo-4 calcium fluorescence; stronger effect = higher value; B-score at 10 µM; 3% of 64,000 active; AID 626, 2007;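 active = fluorescence rise, raw or as B-score row- and column-corrected plate score, outside the 99.7% band of its plate's samples, either direction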
# M1 antag conf = rat M1 muscarinic receptor antagonists, confirmation, CHO cells, Fluo-4 calcium, duplicate. shares compounds with M1 antag. ACh EC80 antagonism; stronger effect = lower value. calcium response (max-min fluorescence) at 10 µM. 43% of 1,700 active;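 active = calcium response below the same-plate mean of wells given acetylcholine alone at its 80%-effect dose, minus 3 SD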;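 note: raw fluorescence intensity difference in arbitrary instrument units and not normalized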
# mGluR4 antag = human mGluR4 response to M1 antagonist hits, M1 allosteric modulator project, cell-based, antagonist mode, secondary assay 1; AID 678, 2007; shares compounds with M1 antag; CHO-mGluR4 calcium flux, Fluo-4 fluorescence, glutamate EC80; stronger effect = lower value; 0.9% of 1,700 active; fluorescence response (max-min) at 10 µM;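 active = fluorescence response below the plate's average for near-maximal glutamate wells, less 3 SD of those wells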;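 note: raw unnormalized fluorescence span taken in the window right after glutamate addition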
# * marks the source's active call; other numbers are inactive results; · = no result shown. Sampled rows, rich in hits. Any-hit rate of the full collection: about 7.4%. Cut-off read from the data, not from the text of the source, unless noted: active = inhibition above about 20% (passing the limit was not always enough); inactive = the rest.
SMILES,FXIa mix inh,D1 mod,M1 antag,FXIIa inh mix,hDAT+cocaine,M1 ag,M1 antag conf,mGluR4 antag
O=C(NCCN1CCN(C(=O)c2cccs2)CC1)c1cccs1,-11.1,-0.422,-2.35*,6.3,-0.895,-0.602,560,234
Cc1cc(=O)oc2cc(OCc3ccc(S(=O)(=O)N4CCOCC4)cc3)ccc12,6.5,0.75,0.265,4.4,0.374,-0.343,·,·
CC(=O)c1c(C)nc(-c2ccccc2)n1O,·,·,·,·,-0.353,·,·,·
COc1ccc(NC(=O)c2ccc(CN3CCN(c4ccccc4)CC3)cc2)cc1OC,-10.3,-1.37,-2.73*,0.6,-0.616,-0.569,593,240
CCOCCCn1c(=N)c(C(=O)NCc2ccc3c(c2)OCO3)cc2c(=O)n3ccccc3nc21,5.2,-0.26,-2.68*,8.6,·,-0.15,438,226
Cn1nc(C(=O)OCCN2C(=O)c3ccccc3C2=O)c2ccccc2c1=O,-2.5,1.68,0.646,9.0,0.553,0.656,·,·
O=C(NCC1CC1)c1cc(-c2ccccc2)nn1CC1CC(c2cccnc2)=NO1 (configuration not stated),·,·,·,·,0.328,·,·,·
O=C(NCCN1CCOCC1)NC1(C(F)(F)F)Oc2ccc(Cl)cc2O1 (configuration not stated),6.1,-1.32,-1.83,8.4,·,0.0503,·,·
CC(=O)Nc1ccc(NC(=O)CSC2=NCCS2)cc1,6.0,-0.103,-1.51,3.2,0.0139,-0.448,·,·
COc1ccccc1-c1c(C)nn2c(N3CCCCCC3)cc(C)nc12,5.2,-1.79,-2.53*,3.1,-0.0682,-0.445,624,207
O=c1n(-c2ccccc2)c(=O)n2n1CCC2,1.3,·,-0.827,-19.2,0.0455,1.7,·,·
CCC(C)N(C)C(=O)c1cc2ccccc2c(-c2ccccc2Cl)n1 (configuration not stated),·,·,·,·,0.327,·,·,·
O=C(CSc1nnc(C2COc3ccccc3O2)o1)N1CCOCC1 (configuration not stated),2.6,-0.768,·,8.0,-1.3,·,·,·
COc1ccc(-n2c(COc3ccccc3)nnc2SCc2ccc(C#N)cc2)cc1,3.2,-1.38,-3.35*,-7.5,2.44,-0.0794,565,252
O=C(NC12CC3CC(CC(C3)C1)C2)N1CCN(C(=O)C2CCCO2)CC1 (configuration not stated),8.5,-0.388,-1.8*,-7.7,-0.0413,-0.682,542,209
COc1ccc(-c2nc(N)n(C(=O)Cc3ccccc3)n2)cc1,·,·,·,·,-0.9,·,·,·
CSc1nc2ccc(S(=O)(=O)N3CCOCC3)cc2s1,6.3,0.222,-4.66*,6.3,0.849,-0.482,298*,167
COC(=O)Nc1nnc(Cc2ccccc2)s1,5.3,0.405,-16.5*,1.5,-0.251,0.134,593,259
CC1CCN(CCc2nc3cc(NS(=O)(=O)c4ccccc4)ccc3n2C)CC1,3.2,-0.327,-5.98*,6.0,-1.13,1.06,415*,262
CS(=O)(=O)N(CC(N)=O)c1ccc(F)c(Cl)c1,0.3,-0.33,0.41,2.3,-0.995,0.0143,·,·
O=C(c1cccs1)c1cn(CC(=O)N2CCc3ccccc3C2)c2ccccc12,-16.4,0.322,-7.23*,0.6,0.0324,-0.562,699,175
CC(C)Cc1cc(C(=O)NCc2ccco2)no1,5.4,·,-0.768,-13.3,-0.529,-1.07,·,·
O=C(Cn1cc(C(=O)C2CC2)c2ccccc21)NC1CCCC1,·,·,·,·,-0.45,·,·,·
CC1(C)NC(=O)N(CC(O)COc2cc3ccccc3cc2C(=O)N2CCCCC2)C1=O (configuration not stated),·,·,-2.98*,·,-1.07,0.494,638,243
Cc1cc2oc(C(=O)NCc3ccncc3)c(C)c2cc1C,5.9,-0.764,-0.264,-1.0,-0.59,0.202,·,·
SMILES,FXIa mix inh,D1 mod,M1 antag,FXIIa inh mix,hDAT+cocaine,M1 ag,M1 antag conf,mGluR4 antag
O=C(CSc1nnc(COc2ccccc2Cl)o1)NC(=O)NC1CCCC1,6.7,-1.25,-0.723,-7.3,0.0803,0.79,·,·
CN1CCc2c(sc3nc(SCC(N)=O)n(-c4ccccc4)c(=O)c23)C1,10.5,0.654,-0.0704,8.6,-0.989,-0.158,·,·
CCCCOc1ccc(S(=O)(=O)n2c(C)nc3ccccc32)cc1,11.6,-0.622,-3.5*,1.6,-0.494,-1.03,584,242
O=C(CCS(=O)(=O)c1cccc2nonc12)N1CCN(c2ccc(F)cc2)CC1,8.7,-0.108,-6.86*,2.6,0.0359,0.0405,622,303
CCCS(=O)(=O)N1CCCC(C(=O)N2CCC(Cc3ccccc3)CC2)C1 (configuration not stated),4.7,-0.743,-5.2*,1.0,-0.0294,-0.389,577,260
O=C(CSc1nc2ccccc2n1CCc1ccccc1)NC1CCS(=O)(=O)C1 (configuration not stated),·,·,·,·,0.564,·,·,·
O=C(Cc1ccccc1)Nc1cccc(-c2nc3ncccc3o2)c1,2.2,1.48,-0.178,5.0,-0.728,-0.351,·,·
CC(C)CNC(=O)c1ccccc1NC(=O)CSCc1ccccc1,·,·,·,·,-0.13,·,·,·
Cc1ccc(Nc2nc(OC(C(F)(F)F)C(F)(F)F)nc(N3CCOCC3)n2)cc1,8.3,-0.25,-3.73*,-8.4,-1.3,0.158,604,232
CC(=O)C1=C(C)NC(C)=C(C(C)=O)C1c1ccc(-c2ccccc2Cl)o1,-2.5,-1.16,0.0058,-8.9,1.38,0.736,·,·
COc1cccc(-c2cc(C(F)(F)F)n3ncc(S(=O)(=O)c4ccccc4)c3n2)c1,·,·,·,·,-0.187,·,·,·
CCOC(=O)Nc1ccc2c(c1)N(C(=O)CCN(C)C)c1ccccc1S2,10.5,-0.713,-10.3*,15.4,-0.0777,-0.095,21.9*,251
COc1ccc(-c2nc3n(n2)C(c2ccccc2Cl)C(C(N)=O)=C(C)N3)cc1 (configuration not stated),9.3,-0.00196,-2.97*,0.3,1.06,0.341,626,245
COc1ccc(C(=O)N2CCC(C(=O)Nc3ccccc3OC)CC2)cc1,4.2,-0.344,-4.99*,2.5,0.88,0.19,644,249

# High-throughput results deposited in PubChem BioAssay by several laboratories.
